According to PMC13494018:
Values without a mark were called inactive. How the calls were made is not given here.

Molecular target: CD276, Q5ZPR3
Sequence (Q5ZPR3 whole entry): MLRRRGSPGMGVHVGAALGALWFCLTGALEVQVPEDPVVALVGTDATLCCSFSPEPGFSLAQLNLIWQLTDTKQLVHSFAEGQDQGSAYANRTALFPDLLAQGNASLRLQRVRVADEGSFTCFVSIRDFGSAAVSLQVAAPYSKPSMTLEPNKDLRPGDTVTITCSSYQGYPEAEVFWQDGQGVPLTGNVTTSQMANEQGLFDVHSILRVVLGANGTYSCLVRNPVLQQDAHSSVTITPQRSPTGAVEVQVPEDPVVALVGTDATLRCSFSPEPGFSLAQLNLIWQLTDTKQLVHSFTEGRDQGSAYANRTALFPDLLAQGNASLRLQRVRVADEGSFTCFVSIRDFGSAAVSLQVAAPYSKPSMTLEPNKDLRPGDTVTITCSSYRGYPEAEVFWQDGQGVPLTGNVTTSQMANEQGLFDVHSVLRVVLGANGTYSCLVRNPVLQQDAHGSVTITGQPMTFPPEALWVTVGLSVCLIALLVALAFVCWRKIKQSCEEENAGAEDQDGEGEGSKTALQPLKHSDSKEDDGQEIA

Row | Binder | binding in a display sort
1 | design_617_b3fadc1d-0db4-4da8-8433-818493aa2ab2_820_dldesign_0_cycle1_af2pred (protein) AEGKALVEQAKALAAQGAAHPQHAAAVAGTLANIGKYLAKLGPEYAKAAADVLNAFAKAVPSVAAQAKAAAAELEKLAKEA | not found
2 | design_617_b3fadc1d-0db4-4da8-8433-818493aa2ab2_1296_dldesign_0_cycle1_af2pred (protein) DGEKIQEVLDKAKELYKIAKEIEKKNPEYGKEILKLVQEALSLIAKGNAEEAMKKMEEAEKYAEEVKKKLKEEE | not found
3 | design_618_d4ffd631-0ea2-432e-ba0f-bd3d6297b2a0_442_dldesign_0_cycle1_af2pred (protein) AAATRATADAALAELERVGEVAVTVAKSALEAGFSKETALKIGTSLVENVVTGATAAVADDPAAQARIRAAGERIKEEIRKAL | not found
4 | design_617_b3fadc1d-0db4-4da8-8433-818493aa2ab2_1081_dldesign_0_cycle1_af2pred (protein) GEEAAKKAQELVEKIKKLAKEIAAGTAEQAAKLLEEALKYAKEAYKLAAKADPETAAKLSAAANEELAKANRAAIALQRA | not found
5 | design_618_d4ffd631-0ea2-432e-ba0f-bd3d6297b2a0_93_dldesign_0_cycle1_af2pred (protein) MEEVKALIARAAELLAAAAADPSTAGEKVTEAIRLLAEAAALDPSIAPLANEAMALATRGLVTGPEGLAAAEEATKAVLEAV | not found
6 | design_617_b3fadc1d-0db4-4da8-8433-818493aa2ab2_1817_dldesign_0_cycle1_af2pred (protein) AEEERMRAAIREIAAAAAAEVEAWAKAHPAADQAEWFAALQAAGEKAAEAMAAIDPRYAPEARALAMALGAGAVQRVKA | not found
7 | design_617_b3fadc1d-0db4-4da8-8433-818493aa2ab2_2293_dldesign_0_cycle1_af2pred (protein) AEEALKLLKEAKKKAEEALKLAEKGGDPEEIKALVNEALSLATKGSAQAVKHPEIAPLGNAVLGYAVDVAERVEELLKERE | not found
8 | design_617_b3fadc1d-0db4-4da8-8433-818493aa2ab2_1528_dldesign_0_cycle1_af2pred (protein) AQAVLQAASEAMVEAARVGSRASPEDRARLRALLAATSTAAIAAARGDGQAALDQAAALAAELTAAVEAVKARA | not found
9 | design_617_b3fadc1d-0db4-4da8-8433-818493aa2ab2_1042_dldesign_0_cycle1_af2pred (protein) MSAAEIIREALKLLKEAAKAAATDPAKAKELADKAIALGKENQGAALLLSNTARNLAATATPEEAAFLLEVAERARAVAEAL | not found
10 | design_617_b3fadc1d-0db4-4da8-8433-818493aa2ab2_977_dldesign_0_cycle1_af2pred (protein) AQAVQEKAAKALATASEVAEKDQSLVPEATEAMNKASQGVALVVAGNTEEGQKLVEEALKTAEKLKKKLE | not found
11 | design_618_d4ffd631-0ea2-432e-ba0f-bd3d6297b2a0_140_dldesign_0_cycle1_af2pred (protein) NEDLTKAGEKVVETQRTASEAARTSGDPAVAAEMNAIANAAIKALQAGVATGDYKTALETTEKLLKEAKAKLKEVK | not found
12 | design_617_b3fadc1d-0db4-4da8-8433-818493aa2ab2_1003_dldesign_0_cycle1_af2pred (protein) KAAALHAIKVAETLLKKAKEFLEKGKEEGPEYYKMAYATAQSAILVAQGAVEVAKKVSKKLYKKAKKLLEEAKKLAEEAKKLAE | not found
13 | design_617_b3fadc1d-0db4-4da8-8433-818493aa2ab2_1373_dldesign_0_cycle1_af2pred (protein) DAALRFAEAQLRRIERLAAEIIALGGPAWAPEAEALVAEAREALELIKTDPGAGMALLIETIERAYALLAEVRAAAA | not found
14 | design_618_d4ffd631-0ea2-432e-ba0f-bd3d6297b2a0_220_dldesign_0_cycle1_af2pred (protein) DKEEAVKLAEEGAEVALKLADKRVGAVTAAAFRGLARSIRAAEDPEDIAKIAEVAKGMKAWAEAQLKATA | not found
15 | design_618_d4ffd631-0ea2-432e-ba0f-bd3d6297b2a0_170_dldesign_0_cycle1_af2pred (protein) AAAAAAADAEAAALAKGFVEEAKKKIEALLKAGAPEEELLAEASRVAAKAIRTFAALGWNGSHAVAAVKAITEEAKKAIEKLRA | not found
16 | design_618_d4ffd631-0ea2-432e-ba0f-bd3d6297b2a0_400_dldesign_0_cycle1_af2pred (protein) SSSLIDRLTGIALKGLSIAQGVLDKVEAGEATPEEIEEGIKAAEESEKAAKELSKLLAAQPAASEYYKKLAERAKEYKEKLKKALA | not found
17 | design_617_b3fadc1d-0db4-4da8-8433-818493aa2ab2_1885_dldesign_0_cycle1_af2pred (protein) AEAAKKGEEAVKKAEEAKKKAEAAAAKLPASVADPVKAAADALVASAKAHAEAGNTESAEATAEVLAGMAEGTKARADALAA | not found
18 | design_617_b3fadc1d-0db4-4da8-8433-818493aa2ab2_1608_dldesign_0_cycle1_af2pred (protein) SEAERIAKAAKEMIEQQKKAGVEGSPVSAEISAKNMEANAKAHSKAIIAADPKTGKKLAKEVKKYAEEAKKEVEEAAKKKLAA | not found
19 | design_617_b3fadc1d-0db4-4da8-8433-818493aa2ab2_944_dldesign_0_cycle1_af2pred (protein) AEAAAIEQLNTAVEIIESAAKAGERFARAAAGLFITLARQYADVVPKETLTALAERATAAAAPVPAVAERLAAALQEVIEA | not found

Row | Binder | binding in a display sort
20 | design_618_d4ffd631-0ea2-432e-ba0f-bd3d6297b2a0_165_dldesign_0_cycle1_af2pred (protein) AAAAAKVAVAAAKSMIKQAKKFLEEGEKSGDLKLVESAKKLAEQAKNLAKFAIANPATKEEGEKLEKEAEEVKKKAEEAEKKIK | not found
21 | design_617_b3fadc1d-0db4-4da8-8433-818493aa2ab2_2347_dldesign_0_cycle1_af2pred (protein) AAAEQAAREALQGRALEKMKEYVDKLVALAKETGSEAALEAAQQVASLFTQAIIAAQQDLAAGRAALAQGEALAKAAIAALE | not found
22 | design_617_b3fadc1d-0db4-4da8-8433-818493aa2ab2_2360_dldesign_0_cycle1_af2pred (protein) AAAQAQAQQIVDQTRAAVEEARAMAEDGATAAAAAERAAAVARQASAAIPQALAASPQIAGQLAQVALDATRVEAEARRNAA | not found
23 | design_618_d4ffd631-0ea2-432e-ba0f-bd3d6297b2a0_110_dldesign_0_cycle1_af2pred (protein) AGAAAAEEIRALVDKAIADPATAPEYTARAAEIARAADPRLAGVGQAILAAAERLAAGSPEEAARHAAQMRELTDVVVATLLG | not found
24 | design_617_b3fadc1d-0db4-4da8-8433-818493aa2ab2_1384_dldesign_0_cycle1_af2pred (protein) MEELMEKVKSLGQAAIVAATAAKSAAAAGNTDAARVLLAQARRWLEEAGEAAEKAGEEAKEVYEEVRKVVEAEIAAAEAAIAAA | not found
25 | design_617_b3fadc1d-0db4-4da8-8433-818493aa2ab2_2043_dldesign_0_cycle1_af2pred (protein) DLVEKYREEALAEAEKLVKEGVSPEEAAEILMEKAREYFAQAAKASPEVAVKLIAKAEGYALAAKEIRERL | not found
26 | design_617_b3fadc1d-0db4-4da8-8433-818493aa2ab2_1433_dldesign_0_cycle1_af2pred (protein) GVAEQAIRGLARNTVAAIEAGTLTEEGLEKALELIRGIGEAAGPAARAVAEEAIERVREAWERRKRAEAEAAAA | not found
27 | design_617_b3fadc1d-0db4-4da8-8433-818493aa2ab2_1940_dldesign_0_cycle1_af2pred (protein) MEEYRARAEELLEKAKKAAEGENGVGDVGELAVEMAKLAAEAEKASPEAGAYARAALVEISQLAIEAAKRKAA | not found
28 | design_617_b3fadc1d-0db4-4da8-8433-818493aa2ab2_943_dldesign_0_cycle1_af2pred (protein) AEAAQEAAVADMEKAAAIAKKYAELFPSTADALIKAAEDALAAVKANKETAAETAKAGLKALNATIAAAMRQALADSAA | not found
29 | design_617_b3fadc1d-0db4-4da8-8433-818493aa2ab2_1728_dldesign_0_cycle1_af2pred (protein) GAALAARHGAAAARGALQGTVEEAAAQLANGLKIAAQLAPADGAAYRAAVLAVIAQASPERAAAILALAG | not found
30 | design_617_b3fadc1d-0db4-4da8-8433-818493aa2ab2_836_dldesign_0_cycle1_af2pred (protein) VTPEEAKKRVEELVEEAIKLAEKADPAEAEKIRKTYETEGPLAAAAVIWAIGNRFAEKPETKEIGERLRELAIEAIRLLLAAAAA | not found
31 | design_617_b3fadc1d-0db4-4da8-8433-818493aa2ab2_1785_dldesign_0_cycle1_af2pred (protein) EAEEYYKKGKEYSAKGDELYKAGKYEEAIKYYQKAANYYSKASILLTKAGGDQEKIDEANANLAKALENLEKASRALREAREKEEK | not found
32 | design_618_d4ffd631-0ea2-432e-ba0f-bd3d6297b2a0_318_dldesign_0_cycle1_af2pred (protein) MEKKEELKKKAEEAIKKLKKLKEEGASPEEINKALAEAVELAKEAAEAGDSETANRLLSEAGRLSIEALKNHAA | not found
33 | design_617_b3fadc1d-0db4-4da8-8433-818493aa2ab2_2387_dldesign_0_cycle1_af2pred (protein) AAAAEGELLGKLIELARRASKLDPETANLILSGLGLYGVDPEAGVKKLLEAAELAKKAGHEELAKEIKELAEKLAAVSAA | not found
34 | design_617_b3fadc1d-0db4-4da8-8433-818493aa2ab2_1083_dldesign_0_cycle1_af2pred (protein) GDPEASKEALEYAKKAEELVKKAEELKDNPELAKKLIEEAKKHIHLALAEAGKAYPEVAQKVLTTVEKVLEKIKEL | not found
35 | design_617_b3fadc1d-0db4-4da8-8433-818493aa2ab2_1686_dldesign_0_cycle1_af2pred (protein) MEEYLEEAKRFAESVIELSKLLLEGAPYNPALSAASLAALRKQAKARAEEAAKIDPEAAEALEKAAKTAEEAEKKAKALAA | not found
36 | design_617_b3fadc1d-0db4-4da8-8433-818493aa2ab2_1106_dldesign_0_cycle1_af2pred (protein) GARARMEASIAQARELAAAAVAQAAAVDPAAAAAAAAALDALLAAAEAALAAGDYDAAAAAINAAVTLAIKWMQAAAAA | not found
37 | design_617_b3fadc1d-0db4-4da8-8433-818493aa2ab2_2366_dldesign_0_cycle1_af2pred (protein) GLEKALKELKKVAEATAAAATAADPAMKPTADLLKKAAERAAAGDAETALANLNTILVLADSIAAVDPAAAKKLKEAAEKAIKIAR | not found
38 | design_617_b3fadc1d-0db4-4da8-8433-818493aa2ab2_1993_dldesign_0_cycle1_af2pred (protein) PSVEEIGQALLDNLKKTLEEAVKASLEEAKGYAAQAAALYIGAHGASPEYGKQAEEIVKKAIKELEKKDPEKAKILKEAIEKAEALL | not found
